Test results: PubChem BioAssay (EPA / NIEHS)
Calls of active or inactive are those of the source. Rule for the calls: active = hit-call score of the fitted dose curve at least 0.9, where 1 is the maximum; inactive = score below 0.9.

Tests used:
[1] = ATG_CRE_CIS: Attagene CIS-FACTORIAL HepG2 Assay for human cAMP Responsive Element (CRE) binding protein 3 (AID 2282926); settings: HepG2 CRE cis-reporter, Attagene multiplexed mRNA; actives raise or lower the signal
Summary of the method: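 Transfected HepG2 were treated for 24 hours, then RNA was extracted and reporter cDNA amplified with sequence-specific primers. Labelled fragments were separated by capillary electrophoresis, and the CRE signal was fitted bidirectionally with DMSO as baseline.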

[2] = biological target: CCAAT/enhancer-binding protein beta (Homo sapiens) (UniProt P17676); test: ATG_C_EBP_CIS: Attagene CIS-FACTORIAL HepG2 Assay for human CCAAT/Enhancer Binding Protein (C/EBP) beta (AID 2282927); settings: HepG2 Attagene cis-factorial transcription factor reporter; actives raise or lower the signal
Summary of the method: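 HepG2 transiently transfected with multiplexed reporter units under cis-regulatory promoters reporting endogenous C/EBPb activity. After 24 h exposure, reporter mRNA assayed by RT-PCR, fluorescent labelling, HpaI digestion and capillary electrophoresis; bidirectional fitting versus DMSO.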

[3] = ATG_CMV_CIS: Attagene CIS-FACTORIAL HepG2 Assay for human CMV (Internal Marker) (AID 2282928); settings: HepG2 CMV promoter reporter, transcription factor profiling; actives raise or lower the signal;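 note: endpoint acts as a background internal control marker rather than a target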
Summary of the method: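 Endogenous transcription factor activity read in HepG2 via transfected cis-promoter reporter units. After 24 h dosing, reporter mRNA measured by RT-PCR/capillary electrophoresis; gain or loss of signal fit relative to DMSO.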

[4] = ATG_DR4_LXR_CIS: Attagene CIS-FACTORIAL HepG2 Assay for human Liver X Receptor (LXR), DR4 submotif (AID 2282929); settings: HepG2 Attagene DR4 cis-reporter, mRNA transcription; actives raise or lower the signal
Summary of the method: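 After transient transfection with multiplexed cis-promoter reporter units, HepG2 cells received test chemicals for 24 h. Reporter mRNA induction, detected by fluorescence after RT-PCR and capillary electrophoresis, was scored relative to DMSO.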

[5] = biological target: Aryl hydrocarbon receptor (Homo sapiens) (UniProt P35869); test: ATG_Ahr_CIS: Attagene CIS-FACTORIAL HepG2 Assay for human Aryl Hydrocarbon Receptor (Ahr) (AID 2282930); settings: HepG2 AhR cis-factorial reporter transcription; actives raise or lower the signal
Summary of the method: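 HepG2 cells transiently transfected with cis-element-driven multiplexed reporter units; endogenous AhR activity read as reporter mRNA 24 h after dosing, via RT-PCR, 6-FAM labelling, HpaI digestion and capillary electrophoresis. Bidirectional fit relative to DMSO.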

[6] = ATG_AP_1_CIS: Attagene CIS-FACTORIAL HepG2 Assay for human Activator Protein 1 (AP-1) (AID 2282931); settings: HepG2 Attagene cis-factorial AP-1 reporter mRNA; actives raise or lower the signal
Summary of the method: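 After 24 h incubation with test chemical, RNA from transfected HepG2 cells was reverse-transcribed, amplified, fluorescently labelled and digested before capillary electrophoresis. Reporters were driven by cis-regulatory promoters; activity fitted bidirectionally versus DMSO.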

[7] = ATG_AP_2_CIS: Attagene CIS-FACTORIAL HepG2 Assay for human Activator Protein 2 (AP-2) (AID 2282932); settings: HepG2 AP-2 cis-reporter, Attagene transcription factor profiling; actives raise or lower the signal
Summary of the method: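 HepG2 cells transiently transfected with cis-element reporter units and exposed for 24 h. Reporter mRNA measured by RT-PCR, FAM labelling, HpaI digestion and capillary electrophoresis. Changes in either direction fitted relative to DMSO.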

[8] = ATG_BRE_CIS: Attagene CIS-FACTORIAL HepG2 Assay for human Bone Morphogenetic Protein (BMP) Response Element (BRE) (AID 2282933); settings: HepG2 BMP response element reporter, Attagene transcription factor profiling; actives raise or lower the signal
Summary of the method: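 Endogenous transcription factor activity at a BMP response element was monitored in transfected HepG2 cells 24 h after dosing. Fluorescent RT-PCR products were resolved by capillary electrophoresis, and activity was fitted in both directions versus DMSO.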

[9] = biological target: Retinoic acid receptor alpha (Homo sapiens) (UniProt P10276); test: ATG_DR5_RAR_CIS: Attagene CIS-FACTORIAL HepG2 Assay for human Retinoic Acid Receptor Alpha (RARE), DR5 submotif (AID 2282934); settings: HepG2 Attagene cis-factorial RARE DR5 reporter, mRNA; actives raise or lower the signal
Summary of the method: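 HepG2 cells transiently transfected with multiplexed reporter units; DR5 cis-element drives reporter through endogenous transcription factors. After 24 h dosing, reporter mRNA quantified by RT-PCR, fluorescent labeling, HpaI digestion and capillary electrophoresis; bidirectional fitting versus DMSO.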

[10] = biological target: Transcription factor E2F1 (Homo sapiens) (UniProt Q01094); test: ATG_E2F_CIS: Attagene CIS-FACTORIAL HepG2 Assay for human E2F Transcription Factor 1 (AID 2282935); settings: HepG2 Attagene cis-reporter, E2F reporter RNA transcripts; actives raise or lower the signal
Summary of the method: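 Endogenous E2F1 activity read through cis-promoter reporter units transfected into HepG2. After 24 h compound treatment, reporter mRNA measured by RT-PCR, HpaI digestion and capillary electrophoresis. Bidirectional fit versus DMSO.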

[11] = ATG_E_Box_CIS: Attagene CIS-FACTORIAL HepG2 Assay for human Enhancer Box (E-box) (AID 2282936); settings: HepG2 E-box cis-reporter transcription, actives raise or lower the signal
Summary of the method: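 HepG2 cells transiently transfected with multiplexed cis-element reporter units, dosed 24 h; reporter mRNA quantified by RT-PCR, 6-FAM labelling, HpaI digestion and capillary electrophoresis. E-box (USF1) signal fitted bidirectionally vs DMSO.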

[12] = ATG_M_61_CIS: Attagene CIS-FACTORIAL HepG2 Assay for M61 Transcription Factor (Internal Marker) (AID 2282937); settings: HepG2 Attagene CIS-FACTORIAL M61 internal marker reporter; actives raise or lower the signal
Summary of the method: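 Using transiently transfected HepG2 liver cells, reporter transcript levels were assessed 24 h post-dosing by RT-PCR and capillary electrophoresis. Changes in either direction were fitted relative to DMSO controls.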

[13] = ATG_EGR_CIS: Attagene CIS-FACTORIAL HepG2 Assay for human Early Growth Response 1 (EGR1) (AID 2282938); settings: HepG2 Attagene CIS-FACTORIAL EGR reporter mRNA; actives raise or lower the signal
Summary of the method: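 Fluorescent capillary-electrophoresis signal of reporter cDNA fragments serves as read-out. HepG2 cells bear transiently transfected cis-promoter reporter units and are exposed 24 h; gain- or loss-of-signal is fitted against DMSO.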

[14] = ATG_M_19_CIS: Attagene CIS-FACTORIAL HepG2 Assay for M19 Transcription Factor (Internal Marker) (AID 2282939); settings: HepG2 Attagene CIS-FACTORIAL M19 internal marker reporter; actives raise or lower the signal
Summary of the method: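 Background-control endpoint from a multiplexed HepG2 reporter panel. Cells carrying cis-regulated reporter constructs are treated 24 h, then reporter transcripts are amplified, fluorescently labelled and sized by capillary electrophoresis. DMSO defines baseline.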

[15] = ATG_Ets_CIS: Attagene CIS-FACTORIAL HepG2 Assay for human Erythroblast Transformation Specific (ETS) (AID 2282941); settings: HepG2 ETS cis-reporter transcription, actives raise or lower the signal
Summary of the method: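 Steps: transfect HepG2 with multiple reporter units; treat compound 24 h; isolate RNA, DNase-treat, reverse-transcribe; PCR-amplify, label with 6-FAM, digest with HpaI; separate by capillary electrophoresis. Activity fitted both directions versus DMSO.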

[16] = biological target: Hepatocyte nuclear factor 3-beta (Homo sapiens) (UniProt Q9Y261); test: ATG_FoxA2_CIS: Attagene CIS-FACTORIAL HepG2 Assay for human Forkhead box A2 (FOXA2) (AID 2282942); settings: HepG2 cis-reporter transcription factor activity, 24 h; actives raise or lower the signal
Summary of the method: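 Fluorescence signal of reporter cDNA fragments, separated by capillary electrophoresis, reflects endogenous transcription factor activity in transfected HepG2 after 24 h. Both increases and decreases fitted against DMSO.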

[17] = ATG_FoxO_CIS: Attagene CIS-FACTORIAL HepG2 Assay for human Forkhead box O (FoxO) (AID 2282943); settings: HepG2 Attagene cis-reporter, FoxO element, mRNA; actives raise or lower the signal
Summary of the method: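 HepG2 cells transiently transfected with cis-element-driven reporter units report endogenous FoxO activity. After 24 h chemical exposure, reporter mRNA quantified by RT-PCR, fluorescent labeling, HpaI digestion and capillary electrophoresis; bidirectional fit versus DMSO.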

[18] = ATG_GATA_CIS: Attagene CIS-FACTORIAL HepG2 Assay for human GATA Binding Protein (AID 2282944); settings: HepG2 GATA cis-element reporter, Attagene multiplex mRNA; actives raise or lower the signal
Summary of the method: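 Endogenous transcription factor activity was captured through cis-promoter-driven reporters in transfected HepG2 cells. After 24 h exposure, reporter transcripts were quantified by RT-PCR with fluorescent capillary electrophoresis, and responses fitted both directions against DMSO.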

[19] = ATG_GLI_CIS: Attagene CIS-FACTORIAL HepG2 Assay for human Zinc Finger Protein GLI1 (AID 2282945); settings: HepG2, Attagene cis-factorial reporter mRNA, GLI element; actives raise or lower the signal
Summary of the method: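 Transiently transfected HepG2 cells report endogenous transcription factor activity via cis-element-driven reporter units. After 24 h compound exposure, reporter mRNA was measured by RT-PCR with capillary electrophoresis; bidirectional fitting against DMSO baseline.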

Measured: outcome

Chain of Aryl hydrocarbon receptor (Homo sapiens) (P35869 whole entry, looked up): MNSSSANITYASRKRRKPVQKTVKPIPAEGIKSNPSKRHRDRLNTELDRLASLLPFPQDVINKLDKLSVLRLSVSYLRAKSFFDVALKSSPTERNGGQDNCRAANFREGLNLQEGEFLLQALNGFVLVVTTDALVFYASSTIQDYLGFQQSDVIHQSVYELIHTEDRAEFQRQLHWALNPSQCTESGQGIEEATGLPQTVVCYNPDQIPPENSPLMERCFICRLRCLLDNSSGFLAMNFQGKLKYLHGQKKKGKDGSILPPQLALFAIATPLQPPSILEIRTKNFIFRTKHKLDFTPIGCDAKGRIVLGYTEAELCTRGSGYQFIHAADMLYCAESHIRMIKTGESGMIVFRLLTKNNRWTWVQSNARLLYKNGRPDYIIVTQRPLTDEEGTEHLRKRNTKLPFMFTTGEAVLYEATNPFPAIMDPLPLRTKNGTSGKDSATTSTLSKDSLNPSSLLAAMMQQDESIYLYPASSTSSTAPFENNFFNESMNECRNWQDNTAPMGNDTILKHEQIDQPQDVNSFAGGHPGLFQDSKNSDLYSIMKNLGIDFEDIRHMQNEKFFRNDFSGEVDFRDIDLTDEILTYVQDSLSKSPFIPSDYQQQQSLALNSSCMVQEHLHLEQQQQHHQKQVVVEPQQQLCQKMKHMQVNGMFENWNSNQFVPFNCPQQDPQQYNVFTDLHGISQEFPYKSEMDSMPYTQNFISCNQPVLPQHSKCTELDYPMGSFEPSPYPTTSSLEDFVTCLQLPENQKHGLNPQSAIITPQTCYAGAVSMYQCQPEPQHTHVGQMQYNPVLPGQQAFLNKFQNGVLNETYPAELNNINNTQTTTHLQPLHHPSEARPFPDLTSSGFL
Chain of CCAAT/enhancer-binding protein beta (Homo sapiens) (P17676 whole entry, looked up): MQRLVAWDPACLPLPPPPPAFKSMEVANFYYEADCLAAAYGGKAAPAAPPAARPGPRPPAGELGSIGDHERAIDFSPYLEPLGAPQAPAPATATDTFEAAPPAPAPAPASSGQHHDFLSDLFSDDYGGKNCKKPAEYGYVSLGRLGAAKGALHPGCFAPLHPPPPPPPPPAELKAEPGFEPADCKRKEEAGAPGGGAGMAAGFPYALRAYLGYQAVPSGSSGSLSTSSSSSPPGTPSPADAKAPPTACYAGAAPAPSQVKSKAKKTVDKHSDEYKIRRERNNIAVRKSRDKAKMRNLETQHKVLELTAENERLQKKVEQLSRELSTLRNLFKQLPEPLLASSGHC
Chain of Retinoic acid receptor alpha (Homo sapiens) (P10276 whole entry, looked up): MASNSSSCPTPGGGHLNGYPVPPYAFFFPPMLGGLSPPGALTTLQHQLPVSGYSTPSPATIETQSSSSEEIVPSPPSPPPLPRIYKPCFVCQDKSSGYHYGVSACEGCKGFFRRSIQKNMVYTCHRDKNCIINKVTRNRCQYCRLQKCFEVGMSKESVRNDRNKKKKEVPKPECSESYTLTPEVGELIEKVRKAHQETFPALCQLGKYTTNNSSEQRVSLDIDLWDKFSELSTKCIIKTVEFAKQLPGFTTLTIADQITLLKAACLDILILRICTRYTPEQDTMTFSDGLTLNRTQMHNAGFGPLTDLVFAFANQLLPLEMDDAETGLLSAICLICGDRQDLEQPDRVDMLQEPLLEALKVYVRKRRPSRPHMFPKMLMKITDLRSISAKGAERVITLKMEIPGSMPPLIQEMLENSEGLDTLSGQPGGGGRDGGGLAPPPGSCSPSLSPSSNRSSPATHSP
Chain of Hepatocyte nuclear factor 3-beta (Homo sapiens) (Q9Y261 whole entry, looked up, the tested form may be a part): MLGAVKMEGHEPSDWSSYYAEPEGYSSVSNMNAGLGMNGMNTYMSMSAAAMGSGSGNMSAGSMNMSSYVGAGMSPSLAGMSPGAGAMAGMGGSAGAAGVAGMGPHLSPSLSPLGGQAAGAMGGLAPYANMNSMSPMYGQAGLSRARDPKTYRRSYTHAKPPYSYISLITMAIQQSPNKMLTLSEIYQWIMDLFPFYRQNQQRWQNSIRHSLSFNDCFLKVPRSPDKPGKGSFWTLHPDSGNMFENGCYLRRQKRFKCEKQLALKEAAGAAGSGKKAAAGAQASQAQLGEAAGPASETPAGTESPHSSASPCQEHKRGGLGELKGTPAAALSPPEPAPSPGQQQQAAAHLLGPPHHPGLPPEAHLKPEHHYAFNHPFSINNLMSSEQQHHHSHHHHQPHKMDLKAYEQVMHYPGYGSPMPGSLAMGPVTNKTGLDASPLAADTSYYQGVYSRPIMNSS
Chain of Transcription factor E2F1 (Homo sapiens) (Q01094 whole entry, looked up): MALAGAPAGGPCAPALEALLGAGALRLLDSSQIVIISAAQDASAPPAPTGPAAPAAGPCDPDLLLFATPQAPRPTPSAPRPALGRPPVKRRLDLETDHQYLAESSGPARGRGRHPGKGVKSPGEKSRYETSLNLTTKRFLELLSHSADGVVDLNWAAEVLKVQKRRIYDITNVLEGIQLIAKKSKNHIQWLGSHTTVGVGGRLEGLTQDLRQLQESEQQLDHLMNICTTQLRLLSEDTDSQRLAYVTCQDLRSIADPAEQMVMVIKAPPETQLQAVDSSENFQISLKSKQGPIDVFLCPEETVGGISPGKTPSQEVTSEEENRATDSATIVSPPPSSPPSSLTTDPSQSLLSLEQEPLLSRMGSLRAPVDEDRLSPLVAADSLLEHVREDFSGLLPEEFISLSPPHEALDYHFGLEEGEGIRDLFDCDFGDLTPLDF

C=CCOC(=O)CCCCCC
inactive: all assays above

CCCCC1CCC(O)CC1 (stereo unspecified)
inactive: all assays above

CC(=O)OCCCc1ccccc1
inactive: all assays above

NCc1ccco1
inactive: all assays above
